In all, about 400,000 compounds went through this assay and about 2,100 (0.53%) were called active. Not shown: some 14% with an inconclusive outcome. No rule for the calls is given here. What follows is part of a selection rich in actives, with near analogues and random picks from the rest.
target: Ataxin-2 (Homo sapiens) (UniProt Q99700); assay: qHTS for Inhibitors of ATXN expression.; assay type: functional
Sequence (Q99700 whole entry): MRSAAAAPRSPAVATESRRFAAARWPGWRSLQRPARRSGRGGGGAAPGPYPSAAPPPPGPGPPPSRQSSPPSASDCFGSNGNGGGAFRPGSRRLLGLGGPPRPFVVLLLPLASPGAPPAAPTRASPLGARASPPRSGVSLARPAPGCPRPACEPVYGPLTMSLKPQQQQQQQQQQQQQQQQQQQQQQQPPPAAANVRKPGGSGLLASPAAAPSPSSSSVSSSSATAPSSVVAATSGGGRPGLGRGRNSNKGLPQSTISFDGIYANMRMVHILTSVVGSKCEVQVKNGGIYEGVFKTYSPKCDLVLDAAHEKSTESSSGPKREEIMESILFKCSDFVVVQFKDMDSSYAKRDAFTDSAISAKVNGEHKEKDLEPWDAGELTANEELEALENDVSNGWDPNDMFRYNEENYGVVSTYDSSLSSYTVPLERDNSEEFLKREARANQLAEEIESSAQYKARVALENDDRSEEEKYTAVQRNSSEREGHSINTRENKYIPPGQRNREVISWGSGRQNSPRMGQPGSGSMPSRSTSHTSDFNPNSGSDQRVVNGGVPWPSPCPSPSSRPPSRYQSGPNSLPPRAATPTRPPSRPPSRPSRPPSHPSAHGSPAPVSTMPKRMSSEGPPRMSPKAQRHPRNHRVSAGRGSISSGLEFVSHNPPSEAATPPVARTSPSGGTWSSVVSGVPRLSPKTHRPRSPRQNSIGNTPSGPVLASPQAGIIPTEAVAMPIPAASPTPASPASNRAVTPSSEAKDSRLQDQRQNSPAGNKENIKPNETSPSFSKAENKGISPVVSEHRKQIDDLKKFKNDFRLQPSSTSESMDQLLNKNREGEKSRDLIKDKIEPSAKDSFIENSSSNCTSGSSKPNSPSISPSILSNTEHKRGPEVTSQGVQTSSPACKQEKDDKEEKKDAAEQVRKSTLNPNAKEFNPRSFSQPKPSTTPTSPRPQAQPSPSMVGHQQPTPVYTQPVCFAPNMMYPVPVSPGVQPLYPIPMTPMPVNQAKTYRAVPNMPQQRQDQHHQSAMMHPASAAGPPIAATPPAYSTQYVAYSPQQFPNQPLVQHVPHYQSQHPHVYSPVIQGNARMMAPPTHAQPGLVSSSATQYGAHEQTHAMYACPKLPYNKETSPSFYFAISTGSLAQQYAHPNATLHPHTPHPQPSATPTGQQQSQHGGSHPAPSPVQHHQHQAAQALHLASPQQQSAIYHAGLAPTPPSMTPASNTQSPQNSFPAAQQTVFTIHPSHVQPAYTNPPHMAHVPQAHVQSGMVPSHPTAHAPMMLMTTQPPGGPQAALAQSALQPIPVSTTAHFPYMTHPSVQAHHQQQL

Compound | Potency
Cc1ccc(S(=O)(=O)N2CC3(O)CN(C(=O)OC(C)C)N(C(=O)OC(C)C)CC3(OC(=O)NCc3ccccc3)C2)cc1 (configuration not stated) | 22.4 µM (active)
CC(=O)NC1=NC(=O)/C(=C/c2cc(C)n(-c3cccc(C(=O)O)c3)c2C)S1 | inactive
Cc1ccc(C(=O)NNC(=O)c2cc3ccccc3cc2O)cc1 | inactive
CSCCC(=O)N(C)CC1CCCN(CCc2cccc(C(F)(F)F)c2)C1 (configuration not stated) | inactive
COc1cc(C(CC(=O)Nc2ccc(Cl)cn2)N2Cc3ccccc3C2=O)cc(OC)c1OC (configuration not stated) | inactive
OC(CNc1ccccc1)Cn1ccc2ccccc21 (configuration not stated) | inactive
CN1/C(=C/C(=O)c2nc(S(C)(=O)=O)ncc2Cl)C(C)(C)c2ccccc21 | 31.6 µM (active)
CCCN(CC(=O)Nc1ccc(F)c(F)c1F)C(=O)Cc1ccc(OC)c(S(=O)(=O)N2CCOCC2)c1 | inactive
O=C(CN1C(=O)/C(=C\c2ccccc2Cl)Oc2ccccc21)NCc1cccnc1 | inactive
O=CNc1ccc2c3c(cccc13)-c1ccccc1-2 | inactive
O=C1N=C(Nc2nc3ccccc3[nH]2)c2ccccc21 | inactive
CC1CN(C(S)=Nc2ccc(Cl)cc2)CC(C)O1 (configuration not stated) | inactive
CCN(CCNC(=O)C1CCC(=O)N1Cc1ccc(C)cc1)c1ccccc1 (configuration not stated) | inactive
O=C(Nc1ccc2nc(-c3ccco3)c(-c3ccco3)nc2c1)N1CCCCCC1 | inactive
CC(C)(C)NC(=O)CSc1nnc(NC(=O)CCc2ccccc2)s1 | inactive
CCN(CC)c1ccc(/C=N/NC(=O)c2cccc(S(=O)(=O)Nc3ccccc3OC)c2)c(O)c1 | inactive
Cc1ccc(C(=O)O)cc1-c1ccc(/C=C2\SC(=O)N(CC(=O)Nc3ccc4c(c3)OCO4)C2=O)o1 | inactive
CCCNC(=O)/C=C/C(=O)O | inactive
CCCCCCNC(=O)O[C@H]1Cn2c(=O)n(CCCCCC)c(=O)n2[C@@H]2CN(S(=O)(=O)c3ccc(C)cc3)C[C@]12O | 25.1 µM (active)
CC1Nc2ccccc2C(=O)N1NS(C)(=O)=O (configuration not stated) | inactive
COc1ccccc1CC(NC(C)=O)C(=O)NC1CCN(C(=O)NCc2ccccc2)CC1 (configuration not stated) | inactive
Cc1ccc(C(=O)OCC(=O)NCCc2ccc(F)cc2)cc1S(=O)(=O)N1CCOCC1 | inactive
COc1cc(N)ccc1Nc1c2ccccc2nc2ccccc12 | inactive
CN1C(=S)N(c2cccnc2)C(=O)/C1=C\c1ccc(N(C)C)cc1 | 20 µM (active)
Cc1nc(N/C(N)=N/C(=O)NC2CCCCC2)nc2ccccc12 | 20 µM (active)
Cc1ccc(OCCCC(=O)ON=C(N)c2ccccc2C)cc1 | inactive

Compound | Potency
O=c1c2ccccc2oc2ccc(C#CC3(O)CCCCC3)cc12 | 28.2 µM (active)
Cc1ccc(NCC(=O)Nc2ccc(Br)cc2)cc1C | inactive
Cc1ccc(Cn2c(C(=O)O)c(CNCc3ccc(C)o3)c3ccc(C)cc32)cc1 | 35.5 µM (active)
O=C(NC1CCC(O)CC1)c1cc(-c2ccco2)nc2ccccc12 (configuration not stated) | inactive
Cc1ccn2c(NCc3ccccc3)c(-c3cccs3)nc2c1 | inactive
CCc1c(-c2ccccc2)nc2nc(C)c(C)nn12 | inactive
CCOc1cc(C(N)=O)cc(Br)c1OCc1ccccc1 | inactive
COCCCC1CCN(C(=O)C2CCC(=O)N(CCCc3ccccc3)C2)CC1 (configuration not stated) | inactive
Cc1ccc(-c2nn3c(C)nnc3s2)cc1NC(=O)c1ccc(-c2ccc(Cl)cc2Cl)o1 | 8.91 µM (active)
CC1=NN(c2ccccc2)C(=O)C1/C=N/c1ccc(N(C)C)cc1 (configuration not stated) | inactive
Cc1cc(C)nc(OC(C(=O)O)C(OCCc2ccccc2)(c2ccc(F)cc2)c2ccc(F)cc2)n1 (configuration not stated) | inactive
CNc1nc(-c2ccccc2)cc(-c2ccccc2)n1 | inactive
CCN(CC)CCCNC(=O)c1cc2c(-c3ccc(Cl)cc3)nn(C)c2s1 | 17.8 µM (active)
NC(=O)NN=C1CCN2CCCc3cccc1c32 | inactive
CN=C(S)N1N=C(c2ccc(C)cc2)CC1c1ccc(N(C)C)cc1 (configuration not stated) | inactive
CN(CC(=O)Nc1ccccc1Cl)C(=O)COC(=O)c1nc(Cl)c(Cl)c(Cl)c1Cl | 28.2 µM (active)
COC(c1ccccc1)c1nnc(CCC(=O)NCCc2ccc(Cl)cc2)o1 (configuration not stated) | inactive
CCCn1c(=N)c(C(=O)NCC2CCCO2)cc2c(=O)n3cccc(C)c3nc21 (configuration not stated) | inactive
Cc1cc(-c2ccccc2)nc2oc(C(=O)NN)c(N)c12 | inactive
Nc1ccc(C#Cc2ccc3c(=O)c4ccccc4oc3c2)cc1 | inactive
O=C(O)/C=C\C(=O)Nc1ccc(OC(F)F)cc1 | inactive
COc1ccc(CNC(=O)c2c(Nc3ccccc3C)sc(C(=O)c3ccccc3)c2N)cc1 | 35.5 µM (active)
CN(C)C(=O)CCc1ccc2c3c([nH]c2c1)[C@]1(CCC2CCCC2)[C@@H](C(=O)N2CCOCC2)C[C@H](CC(=O)NCCC2=CCCCC2)C(=O)N1CC3 | 35.5 µM (active)
O=C(NCCCn1ccnc1)C(=O)NCC1OCCN1S(=O)(=O)c1ccc(F)cc1 (configuration not stated) | inactive
CCOc1ccc2nc(NCCNC(=O)c3cc(OC)c(OC)c(OC)c3)c(C#N)cc2c1 | inactive
CCOC(=O)[C@]12CCC=C1N(Cc1cccc3ccccc13)C(=O)[C@H](CC(=O)NCc1ccc(OC)c(OC)c1)C2 | 39.8 µM (active)

— ChEMBL document CHEMBL1201862, “PubChem BioAssay data set” (2004)
